The source of these data is a collection of fitness landscapes (doi:10.1038/s41467-024-54723-y).

In all, about 18,000 sequences were measured (“TetR repression strength (sort-seq, GFP reporter)”: median about 0.23, highest 2% from about 0.68 on). The sample holds the highest values, similar sequences and a random draw of the others, so the mix is not that of the screen.

TetR (class B, Tn10), sequence (P04483 whole entry): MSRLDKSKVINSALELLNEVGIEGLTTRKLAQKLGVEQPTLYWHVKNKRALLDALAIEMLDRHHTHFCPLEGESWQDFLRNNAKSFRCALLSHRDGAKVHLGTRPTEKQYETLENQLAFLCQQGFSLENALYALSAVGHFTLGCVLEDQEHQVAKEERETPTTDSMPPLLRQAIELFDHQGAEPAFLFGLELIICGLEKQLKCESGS

The experiment addresses TetR (class B, Tn10) (UniProt P04483). The experiment is described as follows: TetR repression strength (sort-seq, GFP reporter) (relative to tetO2 = 1); higher = stronger repression. Conditions: E. coli. The essentials: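 Three independent transformations of E. coli SIG10-MAX were made with a low-copy plasmid library randomizing eight operator positions between a constitutive promoter and sfGFP, with constitutive TetR. Following 5 h at 37 °C in LB plus 50 µg/mL chloramphenicol, 10^6 cells went through FACS into 13 fluorescence bins, and each bin was sequenced by Illumina. Repression strength was defined as the top bin index plus one minus the read-weighted mean bin, divided by the unaltered operator's value. Averages included only members reaching ≥30 reads in all replicates with a CV ≤0.5.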
Regarding TCCCCGCGAGTAGGGGAGA, the TetR repression strength turned out to be 0.245.

In turn, TCCCCTTGAGTATGCGAGA displayed a TetR repression strength of 1.05.

TCCCAACCAGTAATGGAGA had a TetR repression strength of 0.713.

In turn, TCCCTGCTAGTGGTGGAGA gave a TetR repression strength of 0.404.

In turn, TCCCCCCGAGTACGTGAGA gave a TetR repression strength of 0.839.

TCCCCGAGAGTCCTAGAGA showed a TetR repression strength of 0.235.

In turn, TCCCTTGTAGTTGAAGAGA displayed a TetR repression strength of 0.148.

In turn, TCCCGGTCAGTAGGCGAGA yielded a TetR repression strength of 1.01.

TCCCCGCGAGTTGAAGAGA had a TetR repression strength of 0.335.

In turn, TCCCCGTCAGTTTGCGAGA gave a TetR repression strength of 0.741.

Turning to TCCCGAAGAGTAAGTGAGA, the TetR repression strength is 0.207.

TCCCTCTAAGTTAGTGAGA came in with a TetR repression strength of 0.241.

Sequence TCCCCAGCAGTGATTGAGA displayed a TetR repression strength of 1.1.

On to TCCCAGTGAGTTCGCGAGA, for which the TetR repression strength is 0.402.

With TCCCTATTAGTTTGCGAGA, the TetR repression strength came out at 0.417.

The sequence TCCCTTGTAGTATGTGAGA yielded a TetR repression strength of 0.133.

TCCCGGCAAGTTTTTGAGA came in with a TetR repression strength of 0.238.

Regarding TCCCGCGCAGTGACCGAGA, the TetR repression strength came to 0.219.

Consider TCCCCGTTAGTTAAGGAGA, for which the TetR repression strength worked out at 0.149.

The sequence TCCCGCGGAGTGACGGAGA registered a TetR repression strength of 0.38.

TCCCTAAAAGTGGAAGAGA showed a TetR repression strength of 0.104.

As to TCCCGCGAAGTCAGAGAGA, the TetR repression strength was found to be 0.382.

In turn, TCCCCTAGAGTTGAGGAGA had a TetR repression strength of 0.239.

Regarding TCCCGTCAAGTACGCGAGA, the TetR repression strength was found to be 0.196.

On to TCCCCCATAGTCAGGGAGA, for which the TetR repression strength came to 0.312.

In turn, TCCCCGTCAGTGCGGGAGA showed a TetR repression strength of 0.0283.

Consider TCCCGCGTAGTTAATGAGA, for which the TetR repression strength came out at 0.421.

Take TCCCGGGCAGTACAAGAGA: the TetR repression strength stood at 1.05.

TCCCCAACAGTGTTGGAGA returned a TetR repression strength of 0.292.

On to TCCCCACTAGTACGTGAGA, for which the TetR repression strength is 0.363.

Regarding TCCCCCATAGTGCCAGAGA, the TetR repression strength was determined as 0.453.

Take TCCCTGCTAGTTAGGGAGA: the TetR repression strength worked out at 0.181.

Sequence TCCCTTGGAGTGGTAGAGA gave a TetR repression strength of 0.172.

With TCCCCGGGAGTATCAGAGA, the TetR repression strength was 0.332.

The sequence TCCCACGGAGTCGCGGAGA registered a TetR repression strength of 0.172.

Sequence TCCCTAGCAGTGTTTGAGA registered a TetR repression strength of 0.369.

TCCCTTTGAGTAGGTGAGA registered a TetR repression strength of 0.168.

Consider TCCCGTTCAGTCTCAGAGA, for which the TetR repression strength is 0.307.

TCCCGAAGAGTGCTCGAGA came in with a TetR repression strength of 0.813.

TCCCACGAAGTGCCTGAGA displayed a TetR repression strength of 0.486.

TCCCGTCGAGTTAAGGAGA returned a TetR repression strength of 0.815.

Take TCCCATTTAGTTCGGGAGA: the TetR repression strength came to 1.09.

TCCCGTACAGTTCATGAGA registered a TetR repression strength of 1.18.

For the sequence TCCCAATAAGTGTAAGAGA, the TetR repression strength worked out at 0.21.

In turn, TCCCGTCTAGTAGTGGAGA registered a TetR repression strength of 0.468.

In turn, TCCCGGTTAGTAATTGAGA showed a TetR repression strength of 0.345.

In turn, TCCCAGTCAGTGGCGGAGA returned a TetR repression strength of 0.205.

With TCCCTTGCAGTTAACGAGA, the TetR repression strength is 0.104.

Consider TCCCTACCAGTGGAAGAGA, for which the TetR repression strength is 1.24.

As for TCCCCACGAGTGAGGGAGA, the TetR repression strength worked out at 0.217.

TCCCCTGCAGTATTAGAGA gave a TetR repression strength of 0.211.

For TCCCCGGCAGTATGTGAGA, the TetR repression strength stood at 0.189.

TCCCGCATAGTACGTGAGA: the TetR repression strength is 0.273.

On to TCCCTATCAGTCACCGAGA, for which the TetR repression strength is 0.789.

With TCCCTTATAGTGGGGGAGA, the TetR repression strength came out at 0.161.

Consider TCCCTATGAGTTGAAGAGA, for which the TetR repression strength came to 0.326.

The sequence TCCCTATCAGTGGTCGAGA had a TetR repression strength of 0.532.

As to TCCCATACAGTTGAGGAGA, the TetR repression strength was found to be 0.0487.

TCCCGGAGAGTGTATGAGA showed a TetR repression strength of 0.188.

In turn, TCCCAATCAGTCCGCGAGA came in with a TetR repression strength of 0.295.

TCCCCCATAGTTAGGGAGA yielded a TetR repression strength of 0.

Consider TCCCCGTAAGTGAGAGAGA, for which the TetR repression strength was 0.149.

TCCCCCGGAGTACGTGAGA displayed a TetR repression strength of 0.187.

As to TCCCCTAGAGTCCGCGAGA, the TetR repression strength turned out to be 0.332.

With TCCCCTGCAGTGGCTGAGA, the TetR repression strength was found to be 0.205.

In turn, TCCCACCAAGTGGGTGAGA came in with a TetR repression strength of 0.139.

As for TCCCCTCAAGTTGGCGAGA, the TetR repression strength was determined as 0.113.

Take TCCCGACCAGTTTCGGAGA: the TetR repression strength was 0.0546.

In turn, TCCCCTGTAGTGATAGAGA displayed a TetR repression strength of 0.387.

Take TCCCTATCAGTACCAGAGA: the TetR repression strength was 0.514.

TCCCCCGCAGTGCATGAGA displayed a TetR repression strength of 0.385.

TCCCGTTCAGTTCCTGAGA yielded a TetR repression strength of 0.705.

For TCCCTAATAGTGATAGAGA, the TetR repression strength came out at 0.614.

TCCCCAGTAGTGTAAGAGA: the TetR repression strength worked out at 0.139.

Sequence TCCCGAGTAGTGGCTGAGA had a TetR repression strength of 0.311.

Take TCCCTGTGAGTGCTCGAGA: the TetR repression strength came to 1.14.

With TCCCGGTTAGTTAGCGAGA, the TetR repression strength is 0.363.

Sequence TCCCTTTCAGTCGAGGAGA yielded a TetR repression strength of 0.369.

In the case of TCCCATTAAGTGCATGAGA, the TetR repression strength stood at 0.106.

TCCCTCGTAGTCTGCGAGA: the TetR repression strength is 0.447.

TCCCCTTTAGTTGTAGAGA registered a TetR repression strength of 0.246.

For TCCCGCAGAGTTAGAGAGA, the TetR repression strength turned out to be 0.5.

TCCCTCAGAGTAAAGGAGA: the TetR repression strength was determined as 0.218.

Regarding TCCCATCTAGTCAGGGAGA, the TetR repression strength turned out to be 0.305.

TCCCAGCTAGTGACCGAGA showed a TetR repression strength of 0.694.

For TCCCCTCAAGTTAGCGAGA, the TetR repression strength was found to be 0.742.

TCCCGGCAAGTGCTTGAGA showed a TetR repression strength of 0.155.

Turning to TCCCTGTGAGTGATAGAGA, the TetR repression strength was determined as 0.456.

TCCCAGGCAGTAGGCGAGA came in with a TetR repression strength of 0.205.

Regarding TCCCTTAAAGTGAAGGAGA, the TetR repression strength came out at 0.097.

Regarding TCCCTCGGAGTCTGAGAGA, the TetR repression strength worked out at 1.02.

TCCCCTGGAGTCCTGGAGA: the TetR repression strength came to 0.439.

As to TCCCTGCGAGTTCGTGAGA, the TetR repression strength was determined as 0.297.

On to TCCCAGCAAGTGGGTGAGA, for which the TetR repression strength stood at 0.699.

TCCCAGCAAGTAGGGGAGA: the TetR repression strength is 0.289.

On to TCCCCCCTAGTTGTGGAGA, for which the TetR repression strength came to 0.213.

TCCCTAGTAGTTGTGGAGA: the TetR repression strength amounted to 0.283.

The sequence TCCCACGGAGTTACGGAGA came in with a TetR repression strength of 0.224.

Consider TCCCTATCAGTTCTTGAGA, for which the TetR repression strength was 0.539.

In the case of TCCCTGCCAGTTCATGAGA, the TetR repression strength was determined as 0.0931.

In turn, TCCCGTTCAGTGAACGAGA returned a TetR repression strength of 0.617.

TCCCGTGTAGTAGGAGAGA: the TetR repression strength came to 0.17.

Sequence TCCCGGGAAGTCCGCGAGA came in with a TetR repression strength of 0.144.

For TCCCGTCAAGTAGCCGAGA, the TetR repression strength amounted to 1.02.
